Bioassay records (PubChem)
Rows were chosen to be rich in hits. Some 7.9% of all compounds tested hit in one or more screens of this group.
Cav3 T inh – blocks human Cav3.2 T-type calcium channel; O95180; Cav3.2-expressing cells, Fluo-4 calcium fluorescence FDSS; active compounds read low; B-score at 10 µM; actives 4% (n = 100,000);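 active means single-dose well whose peak fluorescence ratio is a statistical outlier from its plate by either plate-standardised score or position-corrected B-score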
M1 agonist – activates the M1 muscarinic receptor. AID 626. CHO-M1 cells, Fluo-4 calcium fluorescence, agonist mode; active compounds read high. B-score at 10 µM. actives 3% (n = 64,000);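 active means fluorescence rise, raw or as B-score row- and column-corrected plate score, outside the 99.7% band of its plate's samples, either direction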
M1 antagonist – M1 muscarinic receptor (rat) antagonism; P08482; CHO-M1 cells, Fluo-4 calcium, ACh EC80 antagonist mode; active compounds read low; B-score at 10 µM; actives 3.4% (n = 64,000); AID 628;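 active means calcium fluorescence response, raw or row-and-column corrected B-score, differing from the plate sample mean either way at a set confidence level, mostly lower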
HER2 expr 66K – Her2 kinase expression inhibition. SKBR-3 HER2 protein level, AlphaScreen, 18-24 h; active compounds read low. HER2 level % of control, % at 10 µM. actives 0.69% (n = 65,000). AID 645;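 active means HER2 level under 5% of the carrier-only control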;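 further: 100% = DMSO carrier and 0% = 500 nM PU-H71 HSP90 inhibitor; lower value means stronger loss of Her2 protein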
PLAP activator – human PLAP activation. P05187. purified PLAP enzyme, luminescent substrate read-out; active compounds read high. activation fold at 20 µM. actives 1.2% (n = 96,000); in the data active means activation fold above about 2
M1 antag confirm – confirmation of rat M1 muscarinic receptor antagonists; AID 677; calcium response (max-min fluorescence) at 10 µM; CHO-M1 cells, Fluo-4 calcium, ACh EC80 antagonism; active compounds read low; actives 43% (n = 1,700); shares compounds with M1 antagonist;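 active means calcium response below the same-plate mean of wells given acetylcholine alone at its 80%-effect dose, minus 3 SD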;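 further: raw fluorescence intensity difference in arbitrary instrument units and not normalized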
mGluR4 antag – acts on human mGluR4 in M1 antagonist selectivity test. fluorescence response (max-min) at 10 µM. shares compounds with M1 antagonist. AID 678. CHO-mGluR4 calcium flux, Fluo-4 fluorescence, glutamate EC80; active compounds read low. actives 0.9% (n = 1,700);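 active means fluorescence response below the plate's average for near-maximal glutamate wells, less 3 SD of those wells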;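 further: raw unnormalized fluorescence span taken in the window right after glutamate addition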
Active calls of the source: *; / = not tested or not shown.

SMILES | Cav3 T inh | M1 agonist | M1 antagonist | HER2 expr 66K | PLAP activator | M1 antag confirm | mGluR4 antag
O=C(Nc1cc2c(oc1=O)CCCC2=O)c1ccc(Cl)cc1 | 0.16 | / | / | / | 0.9 | / | /
O=c1cc(-c2ccccc2)[nH][nH]1 | -1 | / | / | / | / | / | /
O=S(=O)(CCOc1ccccc1)c1nc2ccccc2[nH]1 | 1.8 | 0.17 | -0.067 | 73 | 0.9 | / | /
Cc1ccc2nc(-c3ccc(NC(=O)C4CCCO4)cc3)[nH]c2c1 (centres undefined) | 0.27 | / | / | / | 1.4 | / | /
CCN1C=C(Cc2cccs2)C2=C(C1)C(c1cccs1)C(C#N)=C(N)O2 (centres undefined) | -0.00089 | 2.8 | -3.8* | 65 | 1 | 514 | 170*
CCOC(=O)c1[nH]c2ccc(Br)cc2c1NC(=O)CCN1CCC(C(=O)OCC)CC1 | -0.028 | -0.48 | -5.2* | 82 | 1.4 | 408* | 247
COc1ccc(NC(=O)CN(c2cccc(C(F)(F)F)c2)S(C)(=O)=O)cc1OC | -0.32 | / | / | / | 1 | / | /
O=C(OCCN1CCCCC1)c1cc2ccccc2o1 | 0.43 | -0.73 | -2.4* | 113 | 1.2 | 465 | 238
CCC(C)NC(=O)c1c(C)cc(=O)oc1C (centres undefined) | 0.12 | 0.42 | 1.4 | 93 | 1 | / | /
Cc1ccc(C(=O)COC(=O)CCC(=O)NC2CCCCC2)cc1C | -3.5 | / | / | / | 0.9 | / | /
CC(C)(C)c1ccc(OCC(O)CS(=O)(=O)c2ccccn2)cc1 (centres undefined) | 0.54 | -0.43 | -1.8* | 105 | 0.9 | 660 | 262
N#Cc1c(N2CCN(C(=O)c3ccccc3Cl)CC2)nc(-c2ccccc2)c2c1CCCC2 | / | / | / | / | 1.1 | / | /
C/C(=N/OCC(=O)Nc1ccc(C)cc1C)c1cccs1 | -1.2 | / | / | / | 0.8 | / | /
Cc1ccc(N2C(=O)C(Cl)=C(Nc3c(C)n(C)n(-c4ccccc4)c3=O)C2=O)cc1 | 1.1 | 0.098 | -5.7* | 86 | 1.3 | 133* | 265
CC(=O)OCc1c(COC(C)=O)[n+](=O)c2ccccc2n1[O-] | -0.14 | -0.069 | -2.6* | 100 | 1 | 634 | 267
COCCNS(=O)(=O)c1ccc(SC)cc1 | -2.7 | -0.2 | -3.2* | 99 | 1 | 610 | 267
CC1Cc2ccccc2N1C(=O)CSc1nc2c(c(=O)n(C)c(=O)n2C)n1Cc1ccccc1 (centres undefined) | -3.1 | 1.3 | -0.46 | 190 | 1.6 | / | /
CC1CC(C)CN(CC(C)(C)NS(=O)(=O)c2ccccc2)C1 (centres undefined) | -0.036 | 1.5 | -2.6* | 135 | 0.7 | 548 | 246
Cc1cccc(Cn2c(N3CCc4ccccc4C3)nc3c2c(=O)[nH]c(=O)n3C)c1 | 0.23 | / | / | / | 0.9 | / | /
CC(C)c1nc2ccc(NC(=O)C3CCCCC3)cc2[nH]1 | -0.25 | / | / | / | / | / | /
CC(=O)Oc1c(Cl)c(N2CCOCC2)c(OC(C)=O)c2ccccc12 | -2.2 | 1.7 | -1.3 | 78 | 1.2 | / | /
O=C(CCCSc1nc2ccccc2[nH]1)N1CCN(c2ccc([N+](=O)[O-])cc2)CC1 | -3.1 | / | / | / | 0.8 | / | /
COc1cc(OC)cc(C(C(=O)NC2CCCCC2)N(C(=O)c2ccno2)c2ccccc2)c1 (centres undefined) | 0.063 | / | / | / | / | / | /
Cc1nc2ccccc2n1CC(=O)OCC(=O)NCCc1ccccc1 | 0.64 | / | / | / | 1 | / | /
CSc1nc(SCC(N)=O)c2c3c(sc2n1)CN(C)CC3 | 4.1* | -0.85 | -5.1* | 114 | 1.4 | 361* | 253
SMILES | Cav3 T inh | M1 agonist | M1 antagonist | HER2 expr 66K | PLAP activator | M1 antag confirm | mGluR4 antag
O=C(NC1CC2CCC(C1)N2C(=O)NCc1ccccc1)C1CC1 (centres undefined) | 0.93 | 0.03 | -2.2* | 112 | 0.9 | 419* | 241
COC(=O)[C@@H]1C[C@H]2CC[C@H](O)C[C@H]2N1Cc1ccc(-c2ccccc2)cc1 | -1.1 | / | / | / | / | / | /
Cc1cc(/C=C(/C#N)c2cccc(F)c2)c(C)n1-c1cccnc1 | -2.2 | -0.3 | -5* | 74 | 1.6 | 555 | 186
COC(=O)c1[nH]c2ccc(C)cc2c1NC(=O)CCN1CCN(Cc2ccc3c(c2)OCO3)CC1 | 0.072 | -0.024 | -20* | 101 | 1.1 | 38* | 226
COc1cc(O)oc1C=Nc1ccc(C(F)(F)F)cc1 | -1.2 | / | / | / | 1.3 | / | /
Cc1cccc(Cn2c(N3CCCCC3C)nc3c2c(=O)[nH]c(=O)n3C)c1 (centres undefined) | -3.8* | 0.38 | -4.2* | 100 | / | 90* | 179
CCOC(=O)N1CCC(NC2CCCCCCC2)CC1 | 0.53 | -0.23 | -11* | 91 | 1.5 | 100* | 219
CCc1nnc(SCC(=O)N2CCCc3ccccc32)nc1CC | -0.16 | 0.25 | -3.3* | 149 | 0.9 | 655 | 239
COc1ccc(N2C(=O)CSC23C(=O)N2CCCc4cccc3c42)cc1 (centres undefined) | -0.19 | -0.23 | -17* | 94 | 1.4 | 28* | 212
O=C(c1ccco1)N1CCN(C2CCCC2)CC1 | / | -0.36 | 0.54 | 101 | 1 | / | /
O=C1CC(c2ccco2)CC(O)=C1C=NCC1CCNCC1 (centres undefined) | -0.064 | -0.012 | -3.8* | 102 | 1 | 462* | 226
CCc1ccc(-c2cc(C(=O)N3N=C(C(F)F)CC3(O)C(F)F)c3ccccc3n2)cc1 (centres undefined) | -1.5 | / | / | / | 1.3 | / | /
CC(C)(C)P(=O)(CO)c1ccccc1 (centres undefined) | 0.66 | -0.38 | -2.5* | 97 | 1.1 | 508 | 195
COc1ccc(CCNC(=O)CSc2nnnn2-c2ccccc2OC)cc1OC | / | -0.99 | 0.11 | 90 | 1.1 | / | /
CN(C(=O)c1cc2sccc2n1C)C1CCCCC1 | -0.37 | 0.75 | -3.2* | 148 | 1.6 | 628 | 236
COC(C[C@@H](O)[C@@H](C)[C@@H](O)COCc1ccccc1)OC | -1.6 | / | / | / | / | / | /
COCCSc1nc2sc3c(c2c(=O)n1-c1ccccc1)CCN(C)C3 | 1.5 | -0.84 | -3* | / | 1.6 | 519 | 231
C/C(=N/NC(N)=S)c1ccccc1[N+](=O)[O-] | -0.026 | / | / | / | 1 | / | /
Cc1cc(OCC(=O)Nc2ccc(S(=O)(=O)N3CCN(C)CC3)cc2)cc(C)c1Cl | 0.82 | 0.0092 | -1.7* | 85 | 1.1 | 377* | 206
CCCC(=O)N=C1SC2CS(=O)(=O)CC2N1c1ccc(C(C)=O)cc1 (centres undefined) | -0.13 | -0.46 | 0.022 | 145 | 1.1 | / | /
CC(C)OC(=O)CSc1nnc(-c2ccc(O)cc2)n1Cc1ccccc1 | -1.3 | 0.0028 | -3.3* | 58 | 1.1 | 648 | 237
Cc1ccc2nc(SCCC(=O)O)cc(C)c2c1 | 1.7 | / | / | / | 1.2 | / | /
Nc1ncnc2nc(SCCN3CCCCC3)[nH]c12 | / | -0.3 | -2.8* | 109 | 1 | 680 | 237
